Laboratory results published in PubChem BioAssay (Tox21).
Values joined by “and” are separate entries in the source; they are usually repeats but may differ in a detail not shown here. Equal values may be shown once. Results filed as inconclusive are left out. Some compounds were tested as several samples or in several runs, with calls that do not always agree. Active and inactive are the calls of the source. Unless noted, calls come from the whole dose curve; as a rule, active = well fitted curve in the direction sought with a large enough effect in the repeat runs; inconclusive = weak or mixed curves; inactive = no such curve, though single readings can be large; an effect the other way counts as inactive or inconclusive.

What was measured:
[1] = qHTS assay to identify small molecule agonists of the TGF-beta/Smad signaling pathway - cell viability counter screen (AID 1346829); note: top concentration of the series differs between compounds; nearly all actives have a fitted effect of over 45% in size
How it was run: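 In parallel with the Smad reporter read, viability of HEK 293T cells stably carrying SBE-bla is quantified by ATP luminescence following 5 hr compound treatment.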

[2] = qHTS assay to identify small molecule agonists of the TGF-beta/Smad signaling pathway (AID 1346859; active = well fitted activation curve with a large enough effect in the signal ratio in the repeat runs, not every such curve was filed as active; the % refers to the signal ratio; note: series mostly up to about 77 µM)
How it was run: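 Dual-wavelength fluorescence (460/530 nm emission) quantified beta-lactamase expression under the Smad binding element in HEK 293T cells following 5 hr compound treatment at 37 C.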

[3] = target: Thyrotropin-releasing hormone receptor (Homo sapiens) (UniProt P34981); test: qHTS assay to identify small molecule antagonists of the thyrotropin-releasing hormone receptor (TRHR) signaling pathway (AID 1346877; active = well fitted inhibition curve with a large enough effect in the repeat runs, not every such curve was filed as active; note: series mostly up to about 51 µM)
Sequence of Thyrotropin-releasing hormone receptor (Homo sapiens) (P34981 whole entry, looked up): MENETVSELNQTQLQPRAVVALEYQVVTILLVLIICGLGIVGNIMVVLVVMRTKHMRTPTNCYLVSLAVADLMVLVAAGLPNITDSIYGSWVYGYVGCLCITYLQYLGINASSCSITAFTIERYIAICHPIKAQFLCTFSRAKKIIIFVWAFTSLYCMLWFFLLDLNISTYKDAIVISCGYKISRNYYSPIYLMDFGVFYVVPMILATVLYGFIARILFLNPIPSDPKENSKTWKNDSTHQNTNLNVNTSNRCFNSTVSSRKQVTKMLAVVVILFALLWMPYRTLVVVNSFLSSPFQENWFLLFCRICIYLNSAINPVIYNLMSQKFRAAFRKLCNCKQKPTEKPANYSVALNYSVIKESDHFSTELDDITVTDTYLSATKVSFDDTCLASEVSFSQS
How it was run: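 Overnight-plated (18 h, 37 °C) HEK293 cells expressing TRHR were dye-loaded 2 h, treated with compound, then stimulated with TRH at 1 nM final. Fluorescence intensity was captured every second for 3 min.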

[4] = target: Thyrotropin-releasing hormone receptor (Homo sapiens) (UniProt P34981); test: qHTS assay to identify small molecule agonists of the thyrotropin-releasing hormone receptor (TRHR) signaling pathway (AID 1346891; calls by dose curve;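 note: HEK293 cells expressing TRHR with calcium dye readout; series mostly up to about 58 µM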)
How it was run: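 Kinetic fluorescence (3 min, 1 s intervals) reported intracellular calcium after compound transfer onto TRHR-Hek293 cells pre-loaded with dye for 2 h at 37 °C.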

[5] = Human pregnane X receptor (PXR) small molecule agonists, qHTS cell viability counter screen (AID 1346977); note: nearly all actives have a fitted effect of over 50% in size; note: potency is the fitted concentration of half-maximal effect
How it was run: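 HepG2 cells stably carrying the PXR-Luc reporter are cultured with 5% charcoal-stripped FBS and treated with compounds for 24hr. CellTiter-Fluor is added at 23hr and fluorescence is read after 1hr.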

[6] = Caspase-3/7 induction in HepG2 cells by small molecules, qHTS assay (AID 1346978); note: nearly all actives have a fitted effect of over 15% in size
How it was run: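 Caspase-3/7 induction was measured by Caspase-Glo 3/7 luminescence (30 min, room temperature) after a 17 hr compound exposure of wild-type HepG2 cells seeded at 2,000 per well and pre-incubated 5 hr.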

[7] = Caspase-3/7 induction in CHO-K1 cells by small molecules, qHTS cell viability counter screen (AID 1346979); note: nearly all actives have a fitted effect of over 35% in size; note: potency is the fitted concentration of half-maximal effect
How it was run: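 Seeding: 1,500 CHO-K1 cells/well. Rest: 5hr, 37C. Treatment: compounds in DMSO, 16hr. Read: CellTiter-Fluor, 1hr, fluorescence.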

[8] = Caspase-3/7 induction in CHO-K1 cells by small molecules, qHTS assay (AID 1346980); note: nearly all actives have a fitted effect of over 15% in size
How it was run: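 Luminescent Caspase-Glo 3/7 read (30min, room temperature) quantified apoptosis induction. Cells were wild-type CHO-K1, treated with compound for 17hr at 37 C and 5% CO2.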

[9] = Caspase-3/7 induction in HepG2 cells by small molecules, qHTS cell viability counter screen (AID 1346981); note: nearly all actives have a fitted effect of over 30% in size; note: potency is the fitted concentration of half-maximal effect
How it was run: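 Treatment of HepG2 cells with DMSO-delivered compounds ran 16 hr at 37 C following a 5-hr pre-incubation of 2,000 cells/well. CellTiter-Fluor fluorescence, read after 1 hr, served as the viability measure in a qHTS format.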

[10] = target: Nuclear receptor subfamily 1 group I member 2 (Homo sapiens) (UniProt O75469); test: Human pregnane X receptor (PXR) small molecule agonists, qHTS assay (AID 1346982); note: nearly all actives have a fitted effect of over 35% in size; note: potency is the fitted concentration of half-maximal effect
Sequence of Nuclear receptor subfamily 1 group I member 2 (Homo sapiens) (O75469 whole entry, looked up): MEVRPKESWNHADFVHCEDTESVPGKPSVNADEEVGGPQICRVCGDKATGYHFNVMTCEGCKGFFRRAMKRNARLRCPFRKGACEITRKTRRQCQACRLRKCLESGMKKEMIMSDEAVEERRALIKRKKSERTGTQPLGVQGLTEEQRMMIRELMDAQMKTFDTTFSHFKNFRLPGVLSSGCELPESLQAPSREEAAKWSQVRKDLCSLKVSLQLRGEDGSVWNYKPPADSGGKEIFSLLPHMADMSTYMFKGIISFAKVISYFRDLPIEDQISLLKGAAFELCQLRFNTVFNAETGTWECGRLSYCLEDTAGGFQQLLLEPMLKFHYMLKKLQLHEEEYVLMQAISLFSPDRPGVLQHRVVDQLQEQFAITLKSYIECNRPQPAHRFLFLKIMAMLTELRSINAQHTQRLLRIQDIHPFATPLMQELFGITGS
How it was run: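 Stable HepG2 line reporting PXR-mediated CYP3A4 expression via luciferase. Treatment: 24 hr with compounds in DMSO at 37 C. Detection: ONE-Glo luminescence.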

[11] = target: Nuclear receptor subfamily 1 group I member 2 (Rattus norvegicus) (UniProt Q9R1A7); test: Rat pregnane X receptor (rPXR) activation by small molecules, qHTS assay (AID 1346983); conditions: rPXR luciferase reporter cells, One-Glo luminescence, 24 h; stronger effect = higher value; note: nearly all actives have a fitted effect of over 20% in size
Sequence of Nuclear receptor subfamily 1 group I member 2 (Rattus norvegicus) (Q9R1A7 whole entry, looked up): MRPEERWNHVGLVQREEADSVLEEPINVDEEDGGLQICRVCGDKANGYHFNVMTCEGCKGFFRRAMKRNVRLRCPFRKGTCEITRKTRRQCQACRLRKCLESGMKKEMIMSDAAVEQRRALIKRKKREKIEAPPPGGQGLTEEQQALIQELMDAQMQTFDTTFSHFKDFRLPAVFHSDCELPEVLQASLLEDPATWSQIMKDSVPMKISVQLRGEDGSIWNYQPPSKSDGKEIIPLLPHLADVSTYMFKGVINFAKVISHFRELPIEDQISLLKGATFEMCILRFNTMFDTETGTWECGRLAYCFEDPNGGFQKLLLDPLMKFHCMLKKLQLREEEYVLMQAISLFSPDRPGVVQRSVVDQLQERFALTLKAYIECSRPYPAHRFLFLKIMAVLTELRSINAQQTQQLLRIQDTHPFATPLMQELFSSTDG
How it was run: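 Luminescent readout (One-Glo luciferase, 30 min room temperature) followed 24 hr compound treatment at 37 C of rPXR cells plated 2,000 per well and preincubated 5hr; qHTS format with compounds delivered in DMSO.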

[12] = target: Nuclear receptor subfamily 1 group I member 2 (Homo sapiens) (UniProt O75469); test: CYP3A4 induction through human pregnane X receptor (PXR) by small molecules, qHTS assay (AID 1346984); note: nearly all actives have a fitted effect of over 40% in size
How it was run: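 After 24 h at 37C with compound, DPX-2 cells (HepG2, co-transfected PXR response element and CYP3A4 promoter-luciferase) got 3uM final P450-Glo Luciferin-IPA for 3 h; One-Glo luminescence followed.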

[13] = target: Nuclear receptor subfamily 1 group I member 2 (Homo sapiens) (UniProt O75469); test: Human pregnane X receptor (PXR) activation by small molecules, qHTS assay (AID 1346985); note: nearly all actives have a fitted effect of over 40% in size
How it was run: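 DPX-2 cells (HepG2 co-transfected with a PXR response element and a CYP3A4-promoter luciferase construct) were seeded at 2,000 per well, rested 5 hr at 37C, then exposed to DMSO-dissolved compounds for 24 hr. Activation was read as luciferase luminescence.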

[14] = target: Acetylcholinesterase (Homo sapiens) (UniProt P22303); test: Acetylcholinesterase (AChE) small molecule antagonists: colormetric cell-based qHTS assay (AID 1347395; calls by dose curve; note: nearly all actives have a fitted effect of over 30% in size)
Sequence of Acetylcholinesterase (Homo sapiens) (P22303 whole entry, looked up): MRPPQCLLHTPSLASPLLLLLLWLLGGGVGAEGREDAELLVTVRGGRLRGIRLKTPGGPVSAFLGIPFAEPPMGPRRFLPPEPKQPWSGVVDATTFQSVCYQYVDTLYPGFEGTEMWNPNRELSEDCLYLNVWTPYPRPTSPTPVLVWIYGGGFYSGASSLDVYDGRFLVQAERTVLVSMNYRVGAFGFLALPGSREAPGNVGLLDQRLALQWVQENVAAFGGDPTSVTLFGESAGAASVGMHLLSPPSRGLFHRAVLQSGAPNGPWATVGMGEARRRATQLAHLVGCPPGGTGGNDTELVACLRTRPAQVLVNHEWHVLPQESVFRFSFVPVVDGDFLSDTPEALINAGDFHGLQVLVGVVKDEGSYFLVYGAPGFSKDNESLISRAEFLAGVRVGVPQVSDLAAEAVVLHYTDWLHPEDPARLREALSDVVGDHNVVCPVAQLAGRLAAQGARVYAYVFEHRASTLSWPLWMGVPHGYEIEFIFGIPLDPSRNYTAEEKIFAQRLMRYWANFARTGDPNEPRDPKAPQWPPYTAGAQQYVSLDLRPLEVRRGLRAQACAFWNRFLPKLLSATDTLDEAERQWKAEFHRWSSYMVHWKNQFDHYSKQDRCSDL
How it was run: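 Quantitative HTS in attached SH-SY5Y cells: 30 min compound exposure, then 90 min with acetylthiocholine and DTNB at 37 C; colour from thiocholine reports AChE activity.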

[15] = target: Acetylcholinesterase (Homo sapiens) (UniProt P22303); test: Acetylcholinesterase (AChE) small molecule antagonists: fluorescence cell-based qHTS assay (AID 1347398; calls by dose curve; note: nearly all actives have a fitted effect of over 50% in size); conditions: Potency: AChE activity
How it was run: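 Cellular AChE activity read as thiocholine from acetylthiocholine hydrolysis, detected by Thiolite Green fluorescence at 490/520 nm after 40 min at room temperature. Compounds were pre-incubated 30 min at 37 C on adherent SH-SY5Y cells.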

[16] = target: Acetylcholinesterase (Homo sapiens) (UniProt P22303); test: Acetylcholinesterase (AChE) small molecule antagonists: enzyme-based qHTS assay with human liver microsomes (AID 1347399; calls by dose curve; note: nearly all actives have a fitted effect of over 60% in size); conditions: Potency: qHTS inhibition
How it was run: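 Recombinant human AChE (50 mU/mL in the enzyme mix) and human liver microsomes (0.25 mg/mL final) were preincubated with compound and NADPH (0.25 mg/mL final) for 30 min at 37 C. Acetylthiocholine/DTNB was then added; thiocholine was read colorimetrically after 10 min at room temperature.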

[17] = target: Cytochrome P450 2D6 (Homo sapiens) (UniProt P10635); test: Cytochrome P450 Family 2 Subfamily D Member 6 (CYP2D6) small molecule antagonists: luciferase reporter qHTS assay (AID 1671196); note: nearly all actives have a fitted effect of over 50% in size; note: potency is the fitted concentration of half-maximal effect
Sequence of Cytochrome P450 2D6 (Homo sapiens) (P10635 whole entry, looked up): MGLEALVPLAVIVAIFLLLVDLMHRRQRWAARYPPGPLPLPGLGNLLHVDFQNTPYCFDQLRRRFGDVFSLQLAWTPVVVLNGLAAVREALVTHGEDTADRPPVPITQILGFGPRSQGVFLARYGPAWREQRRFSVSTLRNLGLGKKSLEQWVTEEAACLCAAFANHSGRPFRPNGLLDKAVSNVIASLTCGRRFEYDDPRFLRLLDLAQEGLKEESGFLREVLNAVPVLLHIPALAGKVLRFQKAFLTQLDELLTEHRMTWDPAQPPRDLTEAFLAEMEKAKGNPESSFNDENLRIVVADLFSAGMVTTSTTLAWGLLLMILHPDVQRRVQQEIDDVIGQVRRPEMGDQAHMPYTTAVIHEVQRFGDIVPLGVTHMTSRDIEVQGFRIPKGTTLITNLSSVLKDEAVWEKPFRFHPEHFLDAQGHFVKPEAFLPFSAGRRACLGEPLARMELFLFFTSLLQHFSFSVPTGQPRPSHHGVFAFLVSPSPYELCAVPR
How it was run: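 Chemicals tested for interference with CYP2D6 activity; proluciferin substrate, NADPH regeneration, 1 h at room temperature, luminescent detection.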

[18] = target: Cytochrome P450 2C19 (Homo sapiens) (UniProt P33261); test: Cytochrome P450 Family 2 Subfamily C Member 19 (CYP2C19) small molecule antagonists: luciferase reporter qHTS assay (AID 1671197); note: nearly all actives have a fitted effect of over 65% in size; note: potency is the fitted concentration of half-maximal effect
Sequence of Cytochrome P450 2C19 (Homo sapiens) (P33261 whole entry, looked up): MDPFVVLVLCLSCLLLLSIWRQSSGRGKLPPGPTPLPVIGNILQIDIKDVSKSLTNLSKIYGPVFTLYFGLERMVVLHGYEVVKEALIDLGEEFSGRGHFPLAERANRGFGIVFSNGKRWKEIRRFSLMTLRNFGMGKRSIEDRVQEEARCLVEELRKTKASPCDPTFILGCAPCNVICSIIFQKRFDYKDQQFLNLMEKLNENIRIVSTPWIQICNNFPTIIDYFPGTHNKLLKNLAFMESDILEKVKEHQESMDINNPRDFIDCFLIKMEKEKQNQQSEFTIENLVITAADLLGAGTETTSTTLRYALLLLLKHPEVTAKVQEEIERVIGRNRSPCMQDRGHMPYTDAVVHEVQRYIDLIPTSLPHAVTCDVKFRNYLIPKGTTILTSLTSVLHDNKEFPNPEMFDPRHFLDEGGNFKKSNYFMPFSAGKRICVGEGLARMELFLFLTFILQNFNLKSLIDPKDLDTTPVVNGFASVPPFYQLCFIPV
How it was run: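 Compounds were tested on CYP2C19 activity via proluciferin conversion to luciferin. The 37C, 1 h reaction followed NADPH addition; detection reagent stopped it.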

[19] = target: Cytochrome P450 2C9 (Homo sapiens) (UniProt P11712); test: Cytochrome P450 Family 2 Subfamily C Member 9 (CYP2C9) small molecule antagonists: luciferase reporter qHTS assay (AID 1671198); note: nearly all actives have a fitted effect of over 50% in size; note: potency is the fitted concentration of half-maximal effect
Sequence of Cytochrome P450 2C9 (Homo sapiens) (P11712 whole entry, looked up): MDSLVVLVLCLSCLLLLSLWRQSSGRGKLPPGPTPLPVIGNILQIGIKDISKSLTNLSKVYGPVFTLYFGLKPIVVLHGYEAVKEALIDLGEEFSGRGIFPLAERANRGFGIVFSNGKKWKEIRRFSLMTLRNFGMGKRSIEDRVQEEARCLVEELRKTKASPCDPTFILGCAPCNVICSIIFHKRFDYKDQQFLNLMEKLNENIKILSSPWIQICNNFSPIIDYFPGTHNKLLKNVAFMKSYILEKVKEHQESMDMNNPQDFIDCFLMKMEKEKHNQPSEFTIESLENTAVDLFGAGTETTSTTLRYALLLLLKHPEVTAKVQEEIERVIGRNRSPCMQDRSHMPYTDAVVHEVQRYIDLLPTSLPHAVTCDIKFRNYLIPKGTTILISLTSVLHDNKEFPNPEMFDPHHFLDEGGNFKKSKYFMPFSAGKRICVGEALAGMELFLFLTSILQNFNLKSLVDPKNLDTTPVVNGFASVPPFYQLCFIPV
How it was run: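 Enzyme-substrate mix preincubated with compound 10 min at room temperature; reaction started with NADPH regeneration solution, 1 h 37C. Luminescent luciferin product read after 20 min detection reagent.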

[20] = target: Acetylcholinesterase (Homo sapiens) (UniProt P22303); test: Acetylcholinesterase (AChE) small molecule antagonists: enzyme-based qHTS assay (AID 1347397; calls by dose curve; note: nearly all actives have a fitted effect of over 55% in size); conditions: Potency: AChE enzyme activity inhibition
How it was run: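 Colorimetric DTNB readout of acetylthiocholine hydrolysis, 10 min at room temperature, after 30 min room-temperature exposure of 50 mU/mL recombinant human enzyme to compound; DMSO vehicle control.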
% is set by controls: 0 for no effect and ±100 for the full control effect.

O=C(NC(=O)c1c(F)cccc1F)Nc1cc(Cl)c(OC(F)(F)C(F)C(F)(F)F)cc1Cl (centres undefined)
inactive: outcome [1] | Potency [2] | outcome [3] | Potency [4] | Potency [5] | outcome [6] | Potency [7] | outcome [8] | Potency [9] | Potency [10] | max activation [11] -1.37% | outcome [12] | Potency [13] | Potency [14] | Potency [15] | Potency [16] | Potency [17]
active: Potency [18] 10 µM and 34.7 µM | Potency [19] 11.2 µM and 17.4 µM

CCCN(CCC)N=O
inactive: outcome [1] | Potency [2] | outcome [3] | Potency [4] | Potency [5] | outcome [6] | Potency [7] | outcome [8] | Potency [9] | Potency [10] | Potency [14] | Potency [20] | Potency [15] | Potency [16] | Potency [18]

CC(C)OC(=O)Nc1cccc(Cl)c1
inactive: outcome [1] | Potency [2] | outcome [3] | Potency [4] | Potency [5] | outcome [6] | Potency [7] | outcome [8] | Potency [9] | Potency [14] | Potency [20] | Potency [15] | Potency [16] | Potency [17]
active: Potency [10] 38 µM and 48.6 µM | Potency [18] 24.8 µM and 31.7 µM | Potency [19] 55.6 µM and 71 µM

CCOC(=O)c1ccccc1C(=O)OCC
inactive: outcome [1] | Potency [2] | outcome [3] | Potency [4] | Potency [5] | outcome [6] | Potency [7] | outcome [8] | Potency [9] | Potency [10] | max activation [11] -0.77% | outcome [12] | Potency [13] | Potency [14] | Potency [20] | Potency [15] | Potency [16]

CCC[CH2][Sn]([Cl])([Cl])[Cl]
inactive: outcome [1] | Potency [2] | outcome [3] | Potency [4] | Potency [5] | outcome [6] | Potency [7] | outcome [8] | Potency [9] | Potency [10] | Potency [14] | Potency [20] | Potency [15] | Potency [16]
40.6 µM (active) and inactive: Potency [18]

CN=C=S
30.9 µM (active) and inactive: Potency [10]
inactive: outcome [1] | Potency [2] | outcome [3] | Potency [4] | Potency [5] | outcome [6] | Potency [7] | outcome [8] | Potency [9] | Potency [14] | Potency [20] | Potency [15] | Potency [16] | Potency [17]
80.4 µM (active) and inactive: Potency [18]

CC(C)NC(=O)N1CC(=O)N(c2cc(Cl)cc(Cl)c2)C1=O
50.1 µM (active) and inactive: Potency [5]
active: Potency [10] 24.3 µM and 54.5 µM | Potency [18] 7.96 µM and 8.94 µM | Potency [19] 1.26 µM
19.3 µM (active) and inactive: Potency [7]
inactive: outcome [1] | Potency [2] | outcome [3] | Potency [4] | outcome [6] | outcome [8] | Potency [9] | Potency [14] | Potency [20] | Potency [15] | Potency [16]

CC(C)C#N
67.3 µM (active) and inactive: Potency [18]
inactive: outcome [1] | Potency [2] | outcome [3] | Potency [4] | Potency [5] | outcome [6] | Potency [7] | outcome [8] | Potency [9] | Potency [10] | Potency [14] | Potency [20] | Potency [15] | Potency [16] | Potency [17]

CCc1cccc(C)c1N(C(=O)CCl)C(C)COC (centres undefined)
inactive: outcome [1] | Potency [2] | outcome [3] | Potency [4] | Potency [5] | outcome [6] | Potency [7] | outcome [8] | Potency [9] | Potency [14] | Potency [20] | Potency [15] | Potency [16]
active: Potency [10] 2.89 µM and 3.06 µM | Potency [18] 6.69 µM and 6.33 µM | Potency [19] 29.9 µM and 28.3 µM

Clc1ccccc1Cl
inactive: outcome [1] | Potency [2] | outcome [3] | Potency [4] | Potency [5] | outcome [6] | Potency [7] | outcome [8] | Potency [9] | Potency [10] | max activation [11] -2.27% | outcome [12] | Potency [13] | Potency [14] | Potency [15] | Potency [16] | Potency [18]

COC(=O)NC(=S)Nc1ccccc1NC(=S)NC(=O)OC
inactive: outcome [1] | Potency [2] | outcome [3] | Potency [4] | Potency [5] | outcome [6] | Potency [7] | outcome [8] | Potency [9] | Potency [14] | Potency [20] | Potency [15] | Potency [16] | Potency [17]
active: Potency [10] 61.1 µM and 48.6 µM | Potency [18] 63.3 µM and 22.4 µM | Potency [19] 39.9 µM

O=[N+]([O-])c1ccccc1
16.4 µM (active) and inactive: Potency [17]
inactive: outcome [1] | Potency [2] | outcome [3] | Potency [4] | Potency [5] | outcome [6] | Potency [7] | outcome [8] | Potency [9] | Potency [10] | max activation [11] 7.19% | outcome [12] | Potency [13] | Potency [14] | Potency [15] | Potency [16] | Potency [18] | Potency [19]

BrCCBr
69.1 µM (active) and inactive: Potency [18]
43.6 µM (active) and inactive: Potency [17]
inactive: outcome [1] | Potency [2] | outcome [3] | Potency [4] | Potency [5] | outcome [6] | Potency [7] | outcome [8] | Potency [9] | Potency [10] | Potency [14] | Potency [20] | Potency [15] | Potency [16] | Potency [19]

Clc1ccc(Cl)cc1
inactive: outcome [1] | Potency [2] | outcome [3] | Potency [4] | outcome [6] | outcome [8] | max activation [11] -1.7% | outcome [12] | Potency [13] | Potency [14] | Potency [15] | Potency [16] | Potency [18]
active: Potency [7] 2.17 µM
4.32 µM (active) and inactive: Potency [9]
2.17 µM (active) and inactive: Potency [5]
1.93 µM (active) and inactive: Potency [10]
